Measurements from the supplement of paper PMC10338343.
± gives the standard deviation.

test system: MILI (PIWIL2) piRISC loaded with L1MC piRNA (26 nt); assay: pre-steady-state target cleavage rate (min^-1); guide: L1MC piRNA 5'p-UAACUAAAUACUAUGCAAGCUGUAGG; MIWI and MILI are mouse PIWI proteins and EfPiwi is from a freshwater sponge; tags in brackets are library labels; higher = faster piRNA-guided slicing of the target; conditions: auxiliary factor: 500 nM mouse GTSF1
Procedure, shortened: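 With or without 500 nM GTSF1 partner protein, 1 nM active affinity-purified piRISC carrying one synthetic guide was mixed with 0.1 nM transcribed, DNA-blocked target RNA library in HEPES–potassium acetate buffer at 33 °C for 0–8 or 0–960 min. Uncleaved targets were sequenced and normalised to depth and to weakly complementary targets, three trials were pooled, and k3 was capped at 0.0001 min^-1. The pre-steady-state cleavage rate came from a burst-and-steady-state fit.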

| Sequence | pre-steady-state target cleavage rate |
| --- | --- |
| UCCUGGUACACGUUGCAUAGUAUUUAGUAA | 0.166 ± 0.038 |
| UCCUGCUACAGCUUGCAAUGUAUUUACAAA | 0.0477 ± 0.014 |
| UCCUCCUACAGCUUGGUUAGUAUUUACAAA | 0.0445 ± 0.012 |
| UCCUGCUACAGCUUGCAUAGUAUAUACUUA | 0.0361 ± 0.011 |
| UCCUGGAUGUCCUUGCAUAGUAUUUUCUAA | 0.0134 ± 0.0068 |
| UCCUGGAUGUCCUUGCAAAGUAUUUUGUUA | 0.0119 ± 0.0056 |
| UCCUGGUACAGCUUGCAUAGUAUUUUCAAA | 0.109 ± 0.027 |
| UCCUCCUAGUGCUUGCAUAGUAUUUUCAAA | 0.0158 ± 0.0057 |
| UCCUGGAUGUCCUAGCAUAGUAUUUAGUAA | 0.143 ± 0.031 |
| UCCUGGAUGUGCUUGCAUAGUAUUUAUUUA | 0.0305 ± 0.011 |
| UCCUGGAUGAGCUUGCAUAGUAAUUUGUUA | 0.0508 ± 0.018 |
| UCCUGGAUCAGGUUCCAUAGUAUUUAGUUA | 0.00709 ± 0.004 |
| UCCUGGAUGUCGUUGCAUAGUAUUUACGUUA | 0.231 ± 0.064 |
| UCCUGGAUGUCGUUGCAUAGUAAUUAGUAA | 0.0579 ± 0.013 |
| UCCUGGAUCAGCUUGCAUAGUAUUUACUAA | 0.0285 ± 0.011 |
| UCCUGGUACAGCUUGCAUAGUAAAAACAAA | 0.0104 ± 0.0051 |
| UCCUGGAACAGCUUGCAAUCUAUUUAGUUA | 0.0258 ± 0.0054 |
| UCCUGGAUGUCGAAGCAUAUUAUUUAGUUA | 0.00703 ± 0.0037 |
| UCCUGGAUGUGGUUGCAUAGUAUUUAGAUA | 0.0485 ± 0.021 |

| Sequence | pre-steady-state target cleavage rate |
| --- | --- |
| UCCUGGAACAGCUUGCAUAGUUUUUUCAAA | 0.00594 ± 0.0037 |
| UCCUGCUUGUGCUUGCAUAGUAUUUACAAA | 0.0112 ± 0.0055 |
| UCCUGGAUCAGCUUGCAUUGUAUUUACAAA | 0.0117 ± 0.005 |
| UCCUGGAUCAGCUUGCAUACUAUAUAGUUA | 0.018 ± 0.0043 |
| UCCUGGAACAGCUUGCAUAGUAUAAACAAA | 0.0505 ± 0.015 |
| UCCUGGAACAGCUUGCAAAGUAUUUUGUUA | 0.0942 ± 0.021 |
| UCCUGGAUGUCGAUGCAUAGUAUUCUAGUUA | 0.115 ± 0.023 |
| UCCUGCUACACGUUGCAUAGUAUUUAGAAA | 0.0396 ± 0.013 |
| UCCUGGAUCAGCUUGCAUAGUUUUUAGAAA | 0.0202 ± 0.0088 |
| UCCUGGAACUCGUUGCAUAGUAUUUUCAAA | 0.0397 ± 0.011 |
| UCCUGGAUGUCGUUGCAUAGUAUUAUGUUA | 0.156 ± 0.045 |
| UCCUCCUACAGCUACGAUAGUAUUUAGAAA | 0.13 ± 0.029 |
| UCCUCCUACAGCUUGCAUAGAAUAUAGUUA | 0.0822 ± 0.019 |
| UCCUCCUACUCGUUGCAUAGUAUUUACAAA | 0.0372 ± 0.012 |
| UCCUGGAUGUCGAAGCAUAGUAUUUACUUA | 0.00488 ± 0.0029 |
| UCCUGGAUCAGCUUGGAUACUAUUUAGUUA | 0.0383 ± 0.01 |
| UCCUGGAUGAGCUUGCAUUGAAUUUAGUUA | 0.00697 ± 0.0027 |
| UCCUCCUACAGCUUGCUAUGUAUUUAGAAA | 0.00902 ± 0.0042 |

same assay, conditions: auxiliary factor: none (no GTSF1)

| Sequence | pre-steady-state target cleavage rate |
| --- | --- |
| UCCUGGAACAGCUUGCAAUCAUAAAUCAAA [g14:g23:cont:t1A] | < 0.0001 |
| UCCUGGAUGUCGUUGCAUAGUUUAUAGUUA | 0.0036 ± 0.0028 |
| UCCUGGAUGUCGAACGUAAGAUAUUUAGUUA | < 0.0001 |
